How the values were obtained:
Format in all cases: functional
[1] = target: Solute carrier family 2, facilitated glucose transporter member 1 (Homo sapiens) (UniProt P11166); assay: ST_JUDE_LEISH: Cytotoxicity at 2uM final concentration against transgenic Leishmania Mexicana promastigotes LmGLUT1 that are glucose transport deficient and complemented with the human glucose transporter GLUT1. Activity is measured by DNA content using SYBR green in vitro
[2] = target: Hexose transporter 1 (Plasmodium falciparum) (UniProt O97467); assay: ST_JUDE_LEISH: Cytotoxicity at 2uM final concentration against transgenic Leishmania Mexicana promastigotes LmPfHT that are glucose transport deficient and complemented with the Plasmodium falciparum hexose transporter. Activity is measured by DNA content using SYBR green in vitro
[3] = target: Glucose transporter (Leishmania mexicana) (UniProt O61059); assay: ST_JUDE_LEISH: Cytotoxicity at 2uM final concentration against transgenic Leishmania Mexicana promastigotes LmGT2 that are glucose transport deficient and complemented with the L. Mexicana glucose transporter 2. Activity is measured by DNA content using SYBR green in vitro

Chain of Solute carrier family 2, facilitated glucose transporter member 1 (Homo sapiens) (P11166 whole entry): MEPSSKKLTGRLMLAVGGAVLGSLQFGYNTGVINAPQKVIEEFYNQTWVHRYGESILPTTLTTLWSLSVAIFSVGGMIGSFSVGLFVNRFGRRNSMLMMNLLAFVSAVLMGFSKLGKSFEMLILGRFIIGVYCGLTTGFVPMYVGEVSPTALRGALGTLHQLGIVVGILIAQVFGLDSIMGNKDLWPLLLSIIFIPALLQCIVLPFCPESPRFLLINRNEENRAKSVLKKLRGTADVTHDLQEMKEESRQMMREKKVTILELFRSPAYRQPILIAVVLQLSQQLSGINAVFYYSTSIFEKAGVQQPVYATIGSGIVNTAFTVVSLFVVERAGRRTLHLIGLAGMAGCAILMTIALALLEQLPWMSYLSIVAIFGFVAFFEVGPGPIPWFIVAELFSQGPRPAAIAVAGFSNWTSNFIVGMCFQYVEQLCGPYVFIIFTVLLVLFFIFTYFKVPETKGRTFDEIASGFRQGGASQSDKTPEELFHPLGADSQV

| Compound | inhibition [1] | inhibition [2] | inhibition [3] |
| --- | --- | --- | --- |
| CCOC(=O)c1cc(Cl)cc(Cl)c1OCCCON1C(=N)N=C(N)NC1(C)C | 0.88% | 0.77% | 1.35% |
| CC(C)(C)c1cc(C(=O)Nc2ccc(C(=N)N)cc2)c(O)c(C(C)(C)C)c1 | -0.84% | 3.05% | 1.59% |
| CC(=O)Nc1nc(C(=O)Nc2cccc(-c3ccc(-c4nc5ccccc5[nH]4)cc3)c2)cs1 | 13% | 11.8% | 10.3% |
| COc1cccc(C=CC(=O)N(CCN)Cc2ccccc2)c1 | 6.9% | 8.75% | 7.33% |
| O=S1(=O)C=C(c2ccccc2)CC1 | 1.23% | 1.28% | 1.41% |
| CC(C)Sc1nncc(-c2cnnc(SC(C)C)n2)n1 | -0.53% | -0.11% | 0.07% |
| c1ccc2c3c([nH]c2c1)C(c1ccc2c(c1)CCO2)N(c1ncnc(N2CCN(CCCN4CCOCC4)CC2)n1)CC3 (stereo not given) | 8.79% | 3.13% | 1.89% |
| CN(CCCCNC(=O)/C=C/c1ccccc1)C1CC2(CCN(C(=O)OC(C)(C)C)CC2)c2ccccc21 (stereo not given) | 3.4% | 3.28% | 1.67% |
| Cc1cc(=NN=Cc2ccc(Cl)cc2)c2ccc(F)cc2[nH]1 | 2.07% | 2.71% | 1.54% |
| Cc1ccc(CNC(=O)[C@H](CCCN)Nc2nc(NCC3CCCCC3)ncc2C)cc1 | 3.55% | 2.8% | 2.97% |
| Cc1cc(NC(=O)c2cccs2)ccc1OC1CCN(Cc2ccc(F)cc2)C1 (stereo not given) | 0.09% | 0.19% | 1.92% |
| Cc1cccc2nc(-c3ccc(-c4ccc(CNCc5ccccc5)cc4)cc3)[nH]c12 | 3.54% | 3.32% | 4.35% |
| Nc1ncc(-c2cccc(F)c2)cc1-c1nc2cc(F)ccc2[nH]1 | 4.17% | 11.1% | 6.56% |
| N=c1n(CCN2CCCC2)c2ccccc2n1CC(O)c1ccc(Cl)c(Cl)c1 (stereo not given) | 1.98% | 1.57% | 9.08% |
| Cn1cnc2nc(NCCc3ccccc3)nc(NCc3cccc4ccccc34)c21 | 0.91% | 1.38% | -1.12% |
| O=C(NC1CC1)c1ccc(N2CCC(c3ccccc3)CC2)nc1 | 5.99% | 5.01% | 3.25% |
| O=C1COC2(CN1C1CCN(Cc3ccc(O)c(Cl)c3)C1)c1ccccc1-c1ccccc12 (stereo not given) | 9.11% | 7.57% | 5.67% |
| Nc1nc(N)c2c(ccc3c2ccn3Cc2cccc(F)c2)n1 | 102% | 104% | 99.8% |
| NC1CCN(Cc2cccc(-c3cccc(-c4nc5ccccc5[nH]4)c3)c2)C1 (stereo not given) | 2.17% | 3.31% | 1.15% |
| O=[N+]([O-])c1cc(/C=N/Nc2nc3nonc3nc2Nc2ccc(F)cc2)c(Cl)cc1Cl | -0.53% | -0.25% | -0.83% |
| Cc1ccccc1C1CCN(C2CCC(NC(=O)c3ccc(-c4cc(C(F)(F)F)nn4C)s3)CC2)CC1 (stereo not given) | 10.8% | 9.92% | 9.51% |
| CN1CCC(N(Cc2ccc(-c3ccc(C(F)(F)F)cc3)cc2)C(=O)Cn2c(SCc3cccc(F)c3F)cc(=O)c3c2CCC3)CC1 | -1.29% | 0.12% | 1.56% |
| Cc1n[nH]c2ccc(-c3cc(OC[C@@H](N)Cc4ccccc4)cnc3-c3cc4ccccc4s3)cc12 | 8.58% | 3.69% | 2.02% |
| Cc1cccc2nc(-c3ccc(-c4ccc(CN5CCCC(N)C5)cc4)s3)[nH]c12 (stereo not given) | 0.2% | 0.06% | 0.74% |
| c1ccc(-c2n[nH]cc2Nc2ccnc3ccccc23)nc1 | 5.35% | 3.76% | 3.97% |

| Compound | inhibition [1] | inhibition [2] | inhibition [3] |
| --- | --- | --- | --- |
| COc1ccccc1NC(=O)Nc1cccc(-c2cccc(-c3nc4cccc(C)c4[nH]3)c2)c1 | -1.43% | 0.52% | -1.31% |
| Oc1cc2c(cc1CN1CCN(Cc3ccc(Cl)s3)CC1)CCC2 | 2.02% | 4.66% | 1.82% |
| CCCCCN1CCCC1CNS(=O)(=O)c1cccc(C(=O)Nc2cccc(C(F)(F)F)c2)c1 (stereo not given) | 6.45% | 6.76% | 5.05% |
| O=S(=O)(Nc1ccc(CCN2CCC(N3CCCCC3)CC2)cc1)c1cccc2cccnc12 | 3.76% | 3.39% | 1.88% |
| CCCCCCNC(=N)c1ccc2[nH]c(-c3ccc(O)cc3)nc2c1 | 3.58% | 4.17% | 3.78% |
| N#Cc1cccc(Nc2nccc(NCC(O)c3cccc(C(F)(F)F)c3)n2)c1 (stereo not given) | 4.68% | 3.25% | -3.38% |
| OC(CNCc1cccc(Oc2ccc(Cl)cc2)c1)c1cccc(C(F)(F)F)c1 (stereo not given) | 1.7% | 1.81% | -0.71% |
| O=C(Nc1ccccc1)NC1CCN(CCC2(c3ccc(Cl)c(Cl)c3)COCN(C(=O)c3ccccc3)C2)C1 (stereo not given) | 4.31% | 4.43% | 4.63% |
| N[C@@H](COc1cccc2c(-c3ccncc3)c(-c3cccc(NC(=O)Nc4ccccc4)c3)nn12)c1ccccc1 | -2.24% | -1.71% | -2.62% |
| N#Cc1ccc(N2C[C@@H](OCc3ccccc3)C[C@H]2C(=O)NCCC(c2ccccc2)c2ccccc2)c2ccccc12 | 5.42% | 4.29% | 3.78% |
| CN(C)c1ccc(-c2ccc(C(=O)NC3CCN(Cc4ccc5c(c4)OCCO5)CC3)s2)cc1 | 4.82% | 6.3% | 3.8% |
| NC1CCN(Cc2cccc(-c3ccc(-c4nc5cc(F)ccc5[nH]4)cc3)c2)C1 (stereo not given) | 2.82% | 1.25% | -0.29% |
| O=C(Nc1ccc(-c2nc3ccccc3[nH]2)cc1)C1CCCN(CC2CC2)C1 (stereo not given) | 12.9% | 10.8% | 4.89% |
| COc1cc(Nc2nccc(-c3c(-c4cccc(NC(=O)c5c(F)cccc5F)c4)nn4ccccc34)n2)cc(OC)c1OC | 20.8% | 24.9% | 8.03% |
| CCCCCOc1ccc(N2C(N)=NC(N)=NC2(C)C)cc1 | 2.39% | 2.59% | 2.5% |
| Cc1cc(Nc2ncc(C#N)c(Nc3ccccc3C(N)=O)n2)ccc1N1CCN(C)CC1 | 79.2% | 78.8% | 65.4% |
| O=C(/C=C/c1ccc(C(F)(F)F)cc1)NCCCCCN1CCN(C(=O)Nc2ccc(Cl)c(Cl)c2)CC1 | 0.91% | 2.31% | -0.42% |
| CCOc1ccc(C=CC(=O)Nc2ccc3nc(N4CCOCC4)cc(C)c3c2)cc1OC | 10.1% | 9.63% | 4.75% |
| O=C(NCc1ccccc1)NC1CCN(c2ccnc3cc(Cl)ccc23)C1 (stereo not given) | -2.48% | 0.99% | 0.94% |
| CCCNCc1ccc(-c2ccc(CN(CCOC)C(=O)c3nn(-c4ccccc4)nc3C)cc2)nc1 | 4.16% | 1.87% | 1% |
| CCNC(=O)N[C@@H]1CN[C@@H](C#Cc2cc3c(Nc4ccc(OCc5cccc(F)c5)c(Cl)c4)ncnc3s2)C1 | -0.84% | -1.15% | -0.46% |
| COc1ccc(-c2cccc(NC(=O)c3ccc(Cl)cc3)c2)cc1CN1CCCC1 | 11.3% | 9.27% | 5.55% |
| CCCN(c1ccc(C(F)(F)F)cc1[N+](=O)[O-])S(=O)(=O)C(c1ccccc1)c1ccc(C(F)(F)F)cc1[N+](=O)[O-] (stereo not given) | -0.48% | 6.88% | -1.01% |
| N=C(N)c1cc(Cl)cc(NC(=O)Nc2cc(Cl)cc(C(=N)N)c2)c1 | 2.37% | 1.25% | 1.53% |
| N=C(N)NC(=O)Nc1cc(Cl)c(Cl)c(Cl)c1 | 2.56% | 4% | 2.18% |
